According to PubChem BioAssay (NCATS):
Records with an inconclusive call do not appear. Activity calls are given as the source filed them. Unless noted, calls come from the whole dose curve; as a rule, active = well fitted curve in either direction with a large enough effect (not every such curve was filed as active); inconclusive = small, poorly fitted or top-dose-only effect, or another doubt; inactive = flat fitted curve, though single readings scatter.

biological target: Mitogen-activated protein kinase 10 (Mus musculus) (UniProt Q61831); test: JNK3 AlphaScreen Assay (AID 530); conditions: JNK3 lysate, c-Jun phosphorylation; series mostly up to 57.1 µM; activity change, negative = inhibition: at the top concentration;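 note: kinase came from lysate of stimulated human HepG2 cells; signal reports phosphorylation of biotinylated GST-cJun 1-79 at Ser73 with 10 µM ATP; % is set by controls: 0 for no effect and ±100 for the full control effect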
Summary of the method: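 qHTS titrations with 15 min compound pre-incubation before adding ATP (10 uM final). Read-out: AlphaScreen of Ser73-phosphorylated biotin-GST-cJun using HepG2 lysate JNK3 activated by IL-1β and TNFα.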

Activity change, negative = inhibition, inactive:
CN(C)C(=O)c1ccc(-c2ccc3ncnc(N(C)Cc4ccco4)c3c2)cc1 -5.34%, Cc1ccccc1-c1nccc(-n2ccnc2)n1 -3.12%, CN(C)Cc1ccccc1-c1nccc(NC2CC2)n1 4.56%, c1ccc2c(NC3CC3)nc(-c3ccoc3)nc2c1 -11.4%, N#Cc1cccc(-c2cc(-n3ccnc3)ncn2)c1 -1.88%, CN(C)C(=O)c1ccc(-c2ccc3ncnc(Nc4ccccc4)c3c2)cc1 9.47%, COc1cccc(-c2cncnc2NCCc2cnc[nH]2)c1 -1.39%, FC(F)(F)c1ccccc1-c1cncnc1NCCc1cnc[nH]1 6.66%, CN(Cc1ccco1)c1ccnc(-c2ccoc2)n1 -7.11%, COc1cccc(-c2nc(NCc3cnc(C)cn3)c3ccccc3n2)c1 -0.19%, c1cncc(-c2ccc3ncnc(N4CCNCC4)c3c2)c1 -0.0142%, CN(C)C(=O)c1ccc(-c2cncnc2NCCN2CCOCC2)cc1 3.98%, COc1ccc2[nH]cc(CCNc3cc(-c4ccccc4CN(C)C)ncn3)c2c1 -6.41%, COc1ccc2[nH]cc(CCNc3ccnc(-c4ccccc4C)n3)c2c1 -18.7%, CC(=O)NCCNc1nc(-c2ccc3c(c2)OCO3)nc2ccccc12 4.73%, c1csc(CNc2nc(-c3ccc4c(c3)OCO4)nc3ccccc23)c1 0.949%, N#Cc1cccc(-c2cc(NCc3cccnc3)ncn2)c1 -16%, c1ccc(Nc2ncncc2-c2ccc3c(c2)OCO3)cc1 -1.98%, COc1ccc2[nH]cc(CCNc3ncncc3-c3ccc(C(=O)N(C)C)cc3)c2c1 -7.66%, c1ncc(-c2ccc3c(c2)OCO3)c(NCCc2cnc[nH]2)n1 1.03%, Fc1ccc(Nc2nc(-c3ccoc3)nc3ccccc23)cc1 -0.498%, CCNc1ncc2nc(-c3ccc(Cl)cc3)c(=O)n(Cc3cccs3)c2n1 13.5%, COc1ccc(CNc2ccnc(-c3cccc(NS(C)(=O)=O)c3)n2)c(OC)c1 29.2%, COc1ccc(CNc2ccnc(-c3ccccc3Cl)n2)c(OC)c1 23.5%, CN(C)C(=O)c1ccc(-c2nccc(NCc3cccnc3)n2)cc1 1.17%, c1ccc(CNc2ncncc2-c2ccoc2)cc1 -2.11%, COc1ccc2[nH]cc(CCNc3ccnc(-c4ccoc4)n3)c2c1 -29.9%, Clc1ccccc1-c1nc(NCCN2CCOCC2)c2ccccc2n1 -3.87%, COCCNc1nc(-c2ccccc2C(F)(F)F)nc2ccccc12 3.53%, CN(Cc1ccco1)c1cc(-c2cccnc2)ncn1 -2.76%, FC(F)(F)c1ccccc1-c1cc(NCc2cccs2)ncn1 5.01%, COc1ccc2[nH]cc(CCNc3ncnc4ccc(-c5c(C)noc5C)cc34)c2c1 -23%, CC(=O)NCCNc1ncnc2ccc(-c3ccc(C(=O)N(C)C)cc3)cc12 -0.0735%, CCNc1ncc2nc(-c3ccccc3)c(=O)n(Cc3cccc(OC)c3)c2n1 24.6%, COCCNc1ccnc(-c2c(C)noc2C)n1 4.83%, COc1ccc2[nH]cc(CCNc3nc(-c4ccccc4CN(C)C)nc4ccccc34)c2c1 -13.6%, CN(C)C(=O)c1ccc(-c2nccc(-n3ccnc3)n2)cc1 -6.4%

biological target: 3',5'-cyclic-AMP phosphodiesterase 4B (Homo sapiens) (UniProt Q07343); test: qHTS Assay for Inhibitors of PDE-IV (AID 607; active = well fitted activation curve with a large enough effect in the main read-out, with a control signal flat, not every such curve was filed as active; note: potency is the fitted concentration of half-maximal effect; for activation (PDE inhibition): % of control where 0% means no effect); conditions: HEK293 ACTOne CNG channel cells, membrane potential fluorescence; series mostly up to 22.9 µM; activation (PDE inhibition): at the top concentration
Summary of the method: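 HEK293 ACTOne cells with CNG channel (1000/well), endogenous PDE4; membrane potential dye, compounds up to 22.9 uM final. Fluorescence Ex 535/Em 590; RO 20-1724 (100 uM final) as reference.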

Chain of 3',5'-cyclic-AMP phosphodiesterase 4B (Homo sapiens) (Q07343 whole entry, looked up): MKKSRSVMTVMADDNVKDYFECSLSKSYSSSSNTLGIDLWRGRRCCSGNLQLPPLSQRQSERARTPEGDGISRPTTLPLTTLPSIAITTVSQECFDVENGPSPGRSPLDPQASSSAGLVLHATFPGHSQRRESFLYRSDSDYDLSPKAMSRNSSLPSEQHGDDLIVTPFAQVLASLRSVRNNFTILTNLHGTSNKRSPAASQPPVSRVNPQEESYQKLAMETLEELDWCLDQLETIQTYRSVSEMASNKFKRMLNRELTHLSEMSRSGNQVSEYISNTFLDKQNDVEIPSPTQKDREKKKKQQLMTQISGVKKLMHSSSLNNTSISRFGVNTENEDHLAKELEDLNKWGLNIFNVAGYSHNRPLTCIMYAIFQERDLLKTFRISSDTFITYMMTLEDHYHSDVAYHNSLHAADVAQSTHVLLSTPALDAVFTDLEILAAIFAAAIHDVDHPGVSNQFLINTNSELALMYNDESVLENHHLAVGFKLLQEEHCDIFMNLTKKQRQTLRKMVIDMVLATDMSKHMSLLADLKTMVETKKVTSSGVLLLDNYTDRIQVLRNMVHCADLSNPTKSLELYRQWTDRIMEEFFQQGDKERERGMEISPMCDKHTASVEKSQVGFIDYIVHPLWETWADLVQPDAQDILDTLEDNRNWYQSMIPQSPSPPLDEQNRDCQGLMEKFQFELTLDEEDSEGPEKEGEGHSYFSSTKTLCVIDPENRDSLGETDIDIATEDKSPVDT

Activation (PDE inhibition), inactive:
Cc1ccccc1-c1nccc(-n2ccnc2)n1 12.4%, CN(C)Cc1ccccc1-c1nccc(NC2CC2)n1 19.1%, N#Cc1cccc(-c2cc(-n3ccnc3)ncn2)c1 12%, COc1cccc(-c2cncnc2NCCc2cnc[nH]2)c1 -4.01%, FC(F)(F)c1ccccc1-c1cncnc1NCCc1cnc[nH]1 -4.99%, CN(Cc1ccco1)c1ccnc(-c2ccoc2)n1 -0.531%, c1cncc(-c2ccc3ncnc(N4CCNCC4)c3c2)c1 -3.27%, CN(C)C(=O)c1ccc(-c2cncnc2NCCN2CCOCC2)cc1 -0.731%, COc1ccc2[nH]cc(CCNc3cc(-c4ccccc4CN(C)C)ncn3)c2c1 11.6%, COc1ccc2[nH]cc(CCNc3ccnc(-c4ccccc4C)n3)c2c1 -29.2%, CC(=O)NCCNc1nc(-c2ccc3c(c2)OCO3)nc2ccccc12 6.28%, N#Cc1cccc(-c2cc(NCc3cccnc3)ncn2)c1 7.79%, COc1ccc2[nH]cc(CCNc3ncncc3-c3ccc(C(=O)N(C)C)cc3)c2c1 1.79%, c1ncc(-c2ccc3c(c2)OCO3)c(NCCc2cnc[nH]2)n1 12.2%, COc1ccc(CNc2ccnc(-c3ccccc3Cl)n2)c(OC)c1 -10.1%, CN(C)C(=O)c1ccc(-c2nccc(NCc3cccnc3)n2)cc1 -3.81%, c1ccc(CNc2ncncc2-c2ccoc2)cc1 10.4%, COc1ccc2[nH]cc(CCNc3ccnc(-c4ccoc4)n3)c2c1 -10.5%, Clc1ccccc1-c1nc(NCCN2CCOCC2)c2ccccc2n1 2.89%, CN(Cc1ccco1)c1cc(-c2cccnc2)ncn1 14.3%, FC(F)(F)c1ccccc1-c1cc(NCc2cccs2)ncn1 25.2%, COc1ccc2[nH]cc(CCNc3ncnc4ccc(-c5c(C)noc5C)cc34)c2c1 22%, CC(=O)NCCNc1ncnc2ccc(-c3ccc(C(=O)N(C)C)cc3)cc12 8.79%, COCCNc1ccnc(-c2c(C)noc2C)n1 -0.131%, COc1ccc2[nH]cc(CCNc3nc(-c4ccccc4CN(C)C)nc4ccccc34)c2c1 6.25%, CN(C)C(=O)c1ccc(-c2nccc(-n3ccnc3)n2)cc1 3.5%

Potency, active:
COc1ccc(CNc2ccnc(-c3cccc(NS(C)(=O)=O)c3)n2)c(OC)c1 2000 nM
